From PubChem BioAssay (EPA / NIEHS)
Some compounds were tested as several samples or in several runs, with calls that do not always agree. Active and inactive are the calls of the source. How the source made its calls: active means hit-call score of the fitted dose curve at least 0.9, where 1 is the maximum; inactive means score below 0.9.

experiment: ATG_Ets_CIS: Attagene CIS-FACTORIAL HepG2 Assay for human Erythroblast Transformation Specific (ETS) (AID 2282941); settings: HepG2 ETS cis-reporter transcription, actives raise or lower the signal
Experimental: ATG_CIS is a cell-based, multiplexed-readout assay that uses HepG2, a human liver cell line, with measurements taken at 24 hours after chemical dosing in a 24-well plate.ATG_Ets_CIS is one of 52 assay component(s) measured or calculated from the ATG_CIS assay. It is designed to make measurements of mRNA induction, a form of inducible reporter, as detected with fluorescence intensity signals by Reverse transcription polymerase chain reaction (RT-PCR) and Capillary electrophoresis technology.Data from the assay component ATG_Ets_CIS was analyzed into 1 assay endpoint. This assay endpoint, ATG_Ets_CIS, was analyzed with bidirectional fitting relative to DMSO as the negative control and baseline of activity. Using a type of inducible reporter, measures of mRNA for gain or loss-of-signal activity can be used to understand the reporter gene at the transcription factor-level as they relate to the gene ETS1. Furthermore, this assay endpoint can be referred to as a primary readout, because this assay has produced multiple assay endpoints where this one serves a reporter gene function. To generalize the intended target to other relatable targets, this assay endpoint is annotated to the dna binding intended target family, where the subfamily is winged helix-turn-helix.
Human liver HepG2 cells are transiently transfected with multiple reporter transcription units (MRTUs) in 6-well plates using FuGene 6 reagent (Roche; 3 ml FuGene/1 mg DNA). The MRTU constructs are regulated by a cis-regulating element (promoter). […] A major difference between the CIS and TRANS system is that in CIS activities of endogenous TFs are measured, whereas the TRANS assay evaluates changes in activities of exogenous, chimeric NR-Gal4 proteins. […] At the end of 24 hour incubation, total RNA was isolated using TriZol reagent (Invitrogen). The isolated RNA is then reverse-transcribed using oligo(dT) primer and Mo-MLV reverse transcriptase (Invitrogen) with DNAse I (Ambion) treatment for 30 min. The one-tenth of the produced cDNA was amplified by PCR using Taq DNA polymerase (Invitrogen) and two reporter sequence-specific primers. The PCR products were fluorescently labeled by primer extension with 6-arboxyfluorescein (6-FAM) 5'-labeled reporter sequence-specific primer (2 min at 95 C, 20 s at 68 C and 10 min at 72 C) and these products were digested with 5U of HpaI (New England Biolabs) for 2h at 37 C. The fragments were purified using Qiaquick PCR columns (Qiagen), analyzed on an ABI 3130xL genetic analyzer (Applied Biosystems) with peak positions identified by using a set of X-rhodamine (ROX)-labeled MapMarker1000 molecular weight standards (BioVentures). The raw capillary electrophoresis data was processed using Attagraph software (Attagene).

Structure (SMILES)	outcome	AC50
Cc1ccccc1N	inactive	
N#CN=C(N)N	inactive	
N#Cc1ccccn1	inactive	
O=C(NCO)NCO	inactive	
C=C(C)C#N	inactive	
COP(=S)(OC)Oc1ccc(S(=O)(=O)N(C)C)cc1	inactive	
Oc1cccc2cccnc12	inactive	
O=C1C2(Cl)C3(Cl)C4(Cl)C(Cl)(Cl)C5(Cl)C3(Cl)C1(Cl)C5(Cl)C24Cl (stereo not given)	inactive	20.3 µM (active)
O=P(O)(O)CN(CP(=O)(O)O)CP(=O)(O)O	inactive	
O=C(CCl)CCl		39.1 µM (active)
C[C@H]1CCCC(=O)CCC/C=C/c2cc(O)cc(O)c2C(=O)O1		7.35 µM (active)
ClC(Cl)=C(Cl)C(Cl)=C(Cl)Cl	inactive	
C=CC(=O)OCCCCCC(C)C	inactive	
NNC(=S)NN	inactive	
Cc1cc(Cl)ccc1O[C@H](C)C(=O)O	inactive	
CCNc1nc(NC(C)(C)C)nc(SC)n1	inactive	
C=CC#N	inactive	
COP(=S)(OC)Oc1c(Cl)cc(C)cc1Cl	inactive	
ClCc1cccnc1		81.3 µM (active)
ClCc1ccccn1	inactive	

Structure (SMILES)	outcome	AC50
C=C(C)C(=O)[O][Sn]([CH2]CCC)([CH2]CCC)[CH2]CCC	inactive	
NC(=S)Nc1ccccc1	inactive	
CCC(=O)C(CC(C)N(C)C)(c1ccccc1)c1ccccc1 (stereo not given)	inactive	
CC(C)c1cccc(C(C)C)c1O	inactive	
ClC1=C(Cl)[C@]2(Cl)[C@H]3[C@H]([C@H]4C=C[C@H]3C4)[C@@]1(Cl)C2(Cl)Cl	inactive	
Clc1ccc(COC(Cn2ccnc2)c2ccc(Cl)cc2Cl)cc1 (stereo not given)	inactive	
Cn1sc(Cl)cc1=O	inactive	
O=[N+]([O-])c1c(Cl)c(Cl)cc(Cl)c1Cl	inactive	
CC(C)CCCCCCOC(=O)c1ccccc1C(=O)OCCCCCCC(C)C	inactive	
O=[N+]([O-])c1ccc2c3c(cccc13)CC2	inactive	
Cl/C=C\C[N+]12CN3CN(CN(C3)C1)C2	inactive	
CC12CC1(C)C(=O)N(c1cc(Cl)cc(Cl)c1)C2=O (stereo not given)	inactive	
O=Cc1cccc(Oc2ccccc2)c1	inactive	
COc1ccccc1OC	inactive	
CCOC(=O)Nc1cccc(OC(=O)Nc2ccccc2)c1	inactive	
CN(C)N=O	inactive	
CCOP(=S)(OCC)Oc1ccc(S(C)=O)cc1 (stereo not given)	inactive	
OCC(O)CCl (stereo not given)	inactive	
CCSC(C)CC1CC(=O)C(C(CC)=NOC/C=C/Cl)=C(O)C1 (stereo not given)	inactive	
